Screening results as filed in PubChem BioAssay.
BCLXL inh – inhibitors of human Bcl-xL. GST-Bcl-xL / FITC-Bim BH3 peptide fluorescence polarization. inhibition, % at 10.9 µM. hit rate 0.7% among 320,000;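 active = inhibition above the mean of all tested compounds plus 3 SD, cutoff set per campaign, cut at about 30% in these data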;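 note: inhibitors lower millipolarization by displacing the labeled peptide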
GLD-1 RNA inh – GLD-1-TGE RNA interaction inhibition (C. elegans). Q17339. purified GLD-1 + fluorescein TGE RNA, fluorescence polarization. inhibition, % at 5.96 µM. hit rate 0.44% among 320,000;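 active = percent inhibition above a per-plate cutoff, the plate mean of test compounds plus 3 SD, cut at about 30% in these data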
EBV gp42 inh – inhibitors of Epstein-Barr virus glycoprotein 42; inhibition, % (tested at 21.74 µM); hit rate 0.42% among 220,000; Q1HVG2; Fluorescence polarization binding assay, mP read-out; in the data active = inhibition above about 50%
MEX-5 binding – C. elegans MEX-5 TCR-2 RNA binding activity; Q9XUB2; activity score (negative = inhibition of binding), % at 10 µM; hit rate 0.38% among 300,000; MEX-5/FITC-TCR2 RNA binding, fluorescence polarization; hits give low values;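 active = inhibition past about -25% in most replicates, and total fluorescence under double the plate's negative control median, limit read from the data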
MCL1-BIM inh – inhibitors of human MCL1 binding to BIM-BH3 peptide; GST-MCL1 / FITC-Bim-BH3 fluorescence polarization; hit rate 0.68% among 320,000; Q07820; inhibition, % at 10.9 µM; AID 2057;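 active = inhibition above the mean inhibition of all tested compounds plus 3 SD, set per campaign, cut at about 40% in these data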;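 note: higher means more loss of mP so more displacement of Bim peptide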
E coli Lon inh – inhibits E. coli Lon protease; purified E. coli Lon protease, fluorescence polarization; P0A9M0; hit rate 0.42% among 360,000; inhibition, % at 7.94 µM; AID 602123; in the data active = inhibition above about 13%, passing the limit was not always enough
Target sequence (P0A9M0 whole entry, looked up): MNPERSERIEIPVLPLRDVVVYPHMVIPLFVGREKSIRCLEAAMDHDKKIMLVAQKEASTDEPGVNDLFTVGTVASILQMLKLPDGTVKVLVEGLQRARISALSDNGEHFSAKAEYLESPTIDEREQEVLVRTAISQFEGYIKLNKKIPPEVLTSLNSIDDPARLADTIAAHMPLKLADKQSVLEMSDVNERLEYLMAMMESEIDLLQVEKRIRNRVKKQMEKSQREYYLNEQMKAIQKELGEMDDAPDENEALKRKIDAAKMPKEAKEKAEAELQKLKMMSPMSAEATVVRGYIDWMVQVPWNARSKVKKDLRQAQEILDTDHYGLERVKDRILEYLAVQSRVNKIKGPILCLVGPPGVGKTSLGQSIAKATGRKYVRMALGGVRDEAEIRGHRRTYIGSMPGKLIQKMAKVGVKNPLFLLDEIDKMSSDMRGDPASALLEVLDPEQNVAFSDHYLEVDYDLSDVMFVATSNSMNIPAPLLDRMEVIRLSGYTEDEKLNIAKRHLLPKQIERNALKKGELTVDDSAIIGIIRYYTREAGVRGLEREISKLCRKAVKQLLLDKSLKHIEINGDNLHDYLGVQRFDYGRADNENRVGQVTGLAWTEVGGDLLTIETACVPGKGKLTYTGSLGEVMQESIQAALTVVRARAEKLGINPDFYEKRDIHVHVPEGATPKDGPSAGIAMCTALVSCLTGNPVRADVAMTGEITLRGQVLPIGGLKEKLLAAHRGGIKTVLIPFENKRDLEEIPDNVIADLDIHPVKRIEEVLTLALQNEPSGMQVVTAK
E coli Lon conf – confirmation of E. coli Lon protease inhibitors; shares compounds with E coli Lon inh; purified E. coli Lon, fluorescence polarization; inhibition, % at 7.94 µM; hit rate 31% among 1,400; AID 602230; in the data active = inhibition above about 16%
Hits are given with their value; n = inactive; x = no result shown; + = active, no number. Shown are actives, neighbours in structure and some others; about 1.5% of the full set was active somewhere.

SMILES | BCLXL inh | GLD-1 RNA inh | EBV gp42 inh | MEX-5 binding | MCL1-BIM inh | E coli Lon inh | E coli Lon conf
Cc1nc2sc(-c3ccccc3)cc2c(=O)n1-n1cccc1 | n | n | n | n | n | n | x
O=C(c1nc2ccccn2c1CN1CCCC(O)C1)N1CCN(C2CCCCC2)CC1 (stereo unspecified) | n | n | x | n | n | 19 | n
CCC(C)C(NC(N)=O)C(=O)Nc1ccc(C(=O)OC)cc1 (stereo unspecified) | n | n | n | n | n | n | x
O=C(/C(=C(/[O-])c1ccccc1)[n+]1ccccc1)c1ccc([N+](=O)[O-])cc1 | n | n | n | n | n | n | x
O=C(OCC(=O)N1CCCc2ccccc21)c1cc(Br)ccc1O | n | n | x | n | n | n | x
NC1=NC(=O)/C(=C/c2cn(Cc3ccccc3)c3ccccc23)S1 | n | n | n | n | n | n | x
CN(C(=O)COC(=O)c1cc2c(s1)CCCCC2)c1ccccc1 | n | n | x | n | n | 30 | n
C[C@@H](CSc1ccccc1)CN1CC[C@H](O)CCC1=O | n | n | x | n | n | n | x
Cc1cccc(N(C)S(=O)(=O)c2c(C)noc2C)c1 | n | n | x | n | n | n | x
C[C@H](CO)N1C[C@H](C)[C@H](CN(C)C(=O)Nc2cccc(F)c2)Oc2cc(C#CC3(O)CCCC3)ccc2S1(=O)=O | x | x | x | x | x | 13 | n
O=C(/C(=C(\[O-])c1ccccc1)[n+]1ccc2ccccc2c1)c1ccc([N+](=O)[O-])cc1 | n | n | n | n | n | n | x
Cn1c(=O)c2c(-c3ccccc3)n(-c3cccc(O)c3)cc2n(C)c1=O | x | x | x | x | x | 18 | n
Cc1ccc2c(c1)c1c(n2CC(O)CNC(C)(C)C)CCCC1 (stereo unspecified) | x | x | n | x | x | 16 | n
O=Cc1coc2c(ccc3ccccc32)c1=O | n | n | x | n | n | x | x
O=c1nc2ccccc2c(NS(=O)(=O)c2ccccc2)n1-c1ccccc1 | n | n | n | n | n | 61 | n
COc1cc(NC(C)CCCNC(C)C)c2ncccc2c1OC (stereo unspecified) | x | x | x | x | x | 30 | n
O=C(COC(=O)c1cc[n+]([O-])cc1)Nc1cccc(Cl)c1Cl | n | n | n | n | n | 16 | n
Cc1cccc(S(=O)(=O)N2CN(Cc3ccco3)c3nc4ccccc4nc32)c1 | n | n | n | n | n | 59 | n
CCn1c(C)c(CS(=O)(=O)c2ccccc2)[nH]c1=O | n | n | n | n | n | n | x
O=C(COC(=O)C1CCN(S(=O)(=O)c2cccs2)CC1)c1ccc2c(c1)OCCO2 | n | n | n | n | n | 15 | n
Cn1c(CNc2ccc(Cl)cc2)nnc1SCc1ccccc1 | n | n | n | n | n | + | n
COc1ccc(CCNC(=O)CSc2ccc3nnc(CCNC(=O)c4ccccc4)n3n2)cc1OC | n | n | x | n | n | n | x
COc1ccccc1N1CCN(Cc2ccc(O)c3ncccc23)CC1 | n | n | n | n | n | 15 | n
CC(=O)NN1C(=O)/C(=C\c2ccccc2)SC1=S | n | n | x | n | n | n | x
CC(O)(c1ccccc1)c1ccc2ccccc2n1 (stereo unspecified) | x | x | x | x | x | n | x
SMILES | BCLXL inh | GLD-1 RNA inh | EBV gp42 inh | MEX-5 binding | MCL1-BIM inh | E coli Lon inh | E coli Lon conf
Cn1c(O)c(N=NC(=O)CNC(=O)c2cccnc2)c2ccccc21 | n | n | x | n | n | 19 | n
COc1ccccc1N1CCN(C2CCCCC2NS(=O)(=O)c2ccc(Cl)cc2)CC1 (stereo unspecified) | n | n | x | n | n | 25 | n
COC(=O)[C@H](CC(C)C)NC(=O)Cn1cnc2c(SC)nc(N)nc21 | x | n | x | x | x | 12 | n
COc1cccc(OCC(O)CN2CCN(c3ccc(F)cc3)CC2)c1 (stereo unspecified) | n | n | x | n | n | 20 | n
O=C1C(=O)C(Cl)=C(Cl)C(Cl)=C1Cl | x | x | x | x | x | 40 | 51
CCCOC(=O)C1C2C=CC(C2)C1C(=O)OCC(=O)c1ccccc1 (stereo unspecified) | n | n | n | n | n | 25 | 87
CCN1CCN(c2nc3ccccn3c(=O)c2C=O)CC1 | 31 | n | x | n | n | 20 | n
Cc1ccc(C)c(Cn2c3ccccc3c3cnn(CC(=O)NCCCN4CCCCC4)c(=O)c32)c1 | n | n | x | n | n | n | x
Cc1ccc(-c2nc(C=Nc3ccccc3)c(O)o2)cc1 | n | n | n | n | n | n | x
COc1ccc(OC)c(CN2CCCCCC2)c1 | n | n | x | n | n | 21 | 121
COc1ccc(C(NC(=O)C2CCN(Cc3ccc(Oc4ccccc4)cc3)CC2)c2ccccc2C)cn1 (stereo unspecified) | x | x | x | x | x | 15 | n
COC(=O)c1nn(-c2cccc(C(F)(F)F)c2)ccc1=O | n | n | x | n | n | 19 | n
COc1cccc(/C(C)=N/Nc2ccc(S(=O)(=O)N3CCCCC3)cn2)c1 | n | n | x | x | n | 22 | n
Cn1c(=O)n(C)c2cc(NC(=O)CSc3ccccc3)ccc21 | n | n | x | n | n | n | x
Cc1cc(=O)[nH]c(NCc2ccc(Cl)cc2)n1 | n | n | x | n | n | n | x
O=C(COc1ccccc1)Nc1ccccc1Cl | n | n | n | n | n | n | x
CCN1C(=O)C(CC(=O)Nc2ccc(OC)cc2)N(CCc2ccc(OC)cc2)C1=S (stereo unspecified) | n | n | n | n | n | n | x
C[C@H](CO)N1C[C@H](C)[C@H](CN(C)C(=O)c2ccccc2)OCc2ccccc2-c2c(n(C)c3ccccc23)C1=O | x | x | x | x | x | n | x
NC1=Nc2cccc3cccc1c23 | n | n | n | x | n | 29 | 17
CCOC(=O)CCCNC(=O)CN1C(=O)NC(c2ccccc2)(c2ccccc2)C1=O | n | n | x | n | n | n | x
Nc1[nH]c(C(=O)c2ccccc2)c(-c2cccnc2)c1C(=O)NCCc1ccc(Cl)cc1Cl | x | x | x | x | x | + | n
CCCNC(=O)C1(C)CCN(Cc2ccc(-n3ccnc3)cc2)C1 (stereo unspecified) | x | x | x | x | x | n | x
